# The campaign covered roughly 67,000 compounds. About 300 (0.45%) showed an effect of 50% or more. Shown is part of a subset that was picked to be rich in strong results.
# Biological target: Polyketide synthase Pks13 (Mycobacterium tuberculosis (strain ATCC 25618 / H37Rv)) (UniProt I6X8D2)
# Assay: Mycobacterium tuberculosis Polyketide synthase 13 Thioesterase (PKS13)
# Type: functional
# Design: scale not given: in the data most compounds retested in dose-response had high values
# Conditions: 30 µM
# Sequence of Polyketide synthase Pks13 (Mycobacterium tuberculosis (strain ATCC 25618 / H37Rv)) (I6X8D2 whole entry): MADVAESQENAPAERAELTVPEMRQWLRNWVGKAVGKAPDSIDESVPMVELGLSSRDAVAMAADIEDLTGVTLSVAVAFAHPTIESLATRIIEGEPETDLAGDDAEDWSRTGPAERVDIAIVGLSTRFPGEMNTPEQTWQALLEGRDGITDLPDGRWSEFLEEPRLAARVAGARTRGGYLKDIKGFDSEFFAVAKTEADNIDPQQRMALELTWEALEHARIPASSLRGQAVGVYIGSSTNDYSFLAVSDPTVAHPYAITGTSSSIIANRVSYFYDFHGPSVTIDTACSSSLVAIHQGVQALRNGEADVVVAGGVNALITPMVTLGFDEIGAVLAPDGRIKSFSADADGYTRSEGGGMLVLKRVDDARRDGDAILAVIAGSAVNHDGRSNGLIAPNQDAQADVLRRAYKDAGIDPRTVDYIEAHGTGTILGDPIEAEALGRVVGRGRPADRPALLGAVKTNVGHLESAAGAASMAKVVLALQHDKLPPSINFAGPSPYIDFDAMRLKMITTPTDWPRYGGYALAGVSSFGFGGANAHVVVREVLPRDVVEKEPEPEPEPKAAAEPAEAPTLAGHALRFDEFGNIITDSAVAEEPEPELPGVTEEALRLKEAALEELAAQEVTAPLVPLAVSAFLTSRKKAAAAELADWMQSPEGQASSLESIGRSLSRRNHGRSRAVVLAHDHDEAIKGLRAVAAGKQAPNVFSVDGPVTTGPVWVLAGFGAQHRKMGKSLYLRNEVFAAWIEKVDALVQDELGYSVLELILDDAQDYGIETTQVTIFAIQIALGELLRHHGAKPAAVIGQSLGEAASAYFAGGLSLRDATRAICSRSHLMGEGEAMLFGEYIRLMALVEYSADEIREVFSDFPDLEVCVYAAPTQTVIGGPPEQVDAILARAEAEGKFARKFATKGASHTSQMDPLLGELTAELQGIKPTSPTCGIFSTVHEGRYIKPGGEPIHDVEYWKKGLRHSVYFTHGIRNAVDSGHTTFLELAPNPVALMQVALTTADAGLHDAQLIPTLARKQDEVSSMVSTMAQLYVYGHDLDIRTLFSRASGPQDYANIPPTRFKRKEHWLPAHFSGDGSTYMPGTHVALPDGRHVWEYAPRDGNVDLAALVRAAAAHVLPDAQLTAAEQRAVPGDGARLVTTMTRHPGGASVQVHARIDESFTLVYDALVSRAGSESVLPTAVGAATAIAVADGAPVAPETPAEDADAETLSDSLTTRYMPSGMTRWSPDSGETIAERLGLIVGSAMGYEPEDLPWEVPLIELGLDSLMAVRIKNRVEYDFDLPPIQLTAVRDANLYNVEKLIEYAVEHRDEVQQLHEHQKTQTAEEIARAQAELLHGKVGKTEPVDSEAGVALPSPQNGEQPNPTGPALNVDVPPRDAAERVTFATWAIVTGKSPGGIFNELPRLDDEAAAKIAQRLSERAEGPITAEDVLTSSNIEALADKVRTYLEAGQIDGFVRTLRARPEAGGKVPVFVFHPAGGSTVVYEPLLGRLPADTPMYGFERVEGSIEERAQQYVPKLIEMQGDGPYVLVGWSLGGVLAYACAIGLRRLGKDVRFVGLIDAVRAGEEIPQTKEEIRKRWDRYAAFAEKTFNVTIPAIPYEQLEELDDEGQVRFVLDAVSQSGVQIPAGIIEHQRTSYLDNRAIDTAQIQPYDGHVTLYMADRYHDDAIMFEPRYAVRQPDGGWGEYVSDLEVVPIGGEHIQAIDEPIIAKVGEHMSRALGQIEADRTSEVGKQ
row,Structure (SMILES),Percent Effect [%]
1,COc1ccc(NC(C)C(=O)N2CCN(c3ncccn3)CC2)cn1 (configuration not stated),4.94
2,CCc1ccc(CN2CCN(Cc3ncc[nH]3)[C@H]3CS(=O)(=O)C[C@H]32)nc1,-7.95
3,Cn1c(NCC(=O)N2CCCC2)c(C#N)c(=O)n(C)c1=O,51.5
4,CC(=O)N1CCCN(C(=O)NC(C)c2csc3ccccc23)CC1 (configuration not stated),-15.4
5,Cc1ccc(NC(=O)c2nc3c(s2)CCCN3C(=O)C2CC2)cn1,56.3
6,O=C1NC(c2ccccc2)=N[C@@]12CC[C@@H]1CN(Cc3nccs3)C[C@@H]12,23.9
7,CN1CCN(C(=O)[C@H]2C[C@H]3[C@H](CCN3Cc3nccs3)O2)CC1,-17.5
8,CC(=O)c1ccc(Nc2nc(N)nc3c2nc(C)n3C)cc1,2.22
9,CC1CCc2nc(O)c(C(=O)NCCN(C)C)cc2C1 (configuration not stated),-47.6
10,COc1ccc(CN2CC[C@@H]3CN(S(C)(=O)=O)CCO[C@@H]3C2)cc1,-17.7
11,Cn1c(Cn2ncc(N3CCCCC3)cc2=O)nc2ccccc21,91
12,CN(C)S(=O)(=O)c1ccc(-c2nc(C#N)c(NC3CC3)o2)o1,73.3
13,O=C(c1cccnc1)N1CCc2ncnc(N3CCOCC3)c2CC1,-1.96
14,Cc1ccc(C(=O)N(C)Cc2cc(C)on2)cn1,143
15,c1ccc(CN2CCO[C@H]3[C@H](OCCN4CCCC4)CC[C@@H]32)nc1,-5.53
16,Cn1cc(CN2C[C@@H]3COC[C@]3(CNC(=O)c3ccsc3)C2)cn1,-27.4
17,CCOc1cccc(CNc2cncc(-n3cccn3)n2)c1,-63.1
18,COc1ccc(CC(C)Nc2cccc(SC)c2)cc1 (configuration not stated),57.2
19,O=C(CC1CC1)N1C[C@H]2CN(CC3CC3)C(=O)[C@H]2C1,-22.1
20,CC(CNS(=O)(=O)CCCC#N)c1ccsc1 (configuration not stated),-31.9
21,CC(C)N1CCCC(C(=O)N2CCN(c3nsc4ccccc34)CC2)C1 (configuration not stated),-2.9
22,Cc1cccc(CN2C[C@@H]3OCCN(c4cnccn4)[C@@H]3C2)n1,-4.22

row,Structure (SMILES),Percent Effect [%]
1,Cc1ccc(CN2C[C@@H]3[C@@H](C(=O)NCC(C)C)CCS(=O)(=O)[C@@H]3C2)cc1,-36.5
2,CNC(=O)c1cc2c(nc1NCC1CC1)CCN(CC1CC1)CC2,42.7
3,CN(C)C(=O)CN1C[C@@H]2CC[C@H](C1)N(Cc1ccccc1OCCO)C2,-4.8
4,Cn1cncc1CN1C[C@@H]2OCCN(c3ncccn3)[C@@H]2C1,-16.4
5,N#Cc1ccc(C(=O)O)nc1/C=C/c1cccc(Br)c1,-10.3
6,CS(=O)(=O)N1C[C@@H]2CC[C@H](C1)N(CCC(=O)NCc1ccco1)C2,-13.4
7,Cc1nnsc1C(=O)N1CC[C@H](c2ccccc2)[C@@H]2[C@H]1CCCCN2C,56.9
8,COc1ccccc1N1CCC(CNS(=O)(=O)c2cccc(C#N)c2)C1 (configuration not stated),50.9
9,CCS(=O)(=O)N1CC[C@H]2OCC[C@@]2(c2nnc(C)o2)C1,-32.8
10,O=C1CC(NCc2cnc(-c3cccs3)nc2)CN1c1ccccc1 (configuration not stated),-18.1
11,COC(=O)c1sc2cccc(F)c2c1CNC(=O)C1CCOC1 (configuration not stated),68.2
12,O=C(NC1CCC1)[C@H]1C[C@@H]2CN(S(=O)(=O)c3ccccc3)C[C@H]1O2,-31.3
13,COc1ccc(C2CCCN2C(=O)c2cc3c([nH]c2=O)CCC3)cc1 (configuration not stated),57.9
14,Cn1cc(-c2ccnc(NCC3CCN(Cc4ccccc4)C3)n2)cn1 (configuration not stated),60.9
15,Cn1nc(C2CCNC2)c2c(C(=O)NCC(F)(F)F)cc(C3CC3)nc21 (configuration not stated),-7.7
16,CN1C[C@@H](C(=O)NC(C)(C)C)[C@@]2(CCc3ccccc3C(=O)N2)C1,1.71
17,COC(=O)CNC(=O)Cn1ccc2cccc(OC)c21,-29.2
18,COc1ccc2[nH]cc(-c3ccnc(NC4CCCC4)n3)c2c1,18.6
19,CN(Cc1ccncc1)C1CCC[C@@H]2CN(c3ncccn3)C[C@H]12 (some centres not stated),-25.8
20,Cc1nc(C)n(C2CCCN(C(=O)c3cc4ccccc4n3C)C2)n1 (configuration not stated),-20.9
21,Cn1cncc1-c1nnc([C@H]2CCN(CC(C)(C)C)C2)o1,25.7
22,O=C1CCCN1Cc1ncn2c1CN(C(=O)NC1CCCCC1)CCC2,29

row,Structure (SMILES),Percent Effect [%]
1,Cc1ccccc1CN1C[C@@H]2OCC(=O)N(CC(N)=O)[C@@H]2C1,-35.3
2,CCc1noc(CN(CCC2CCCCC2)CC(N)=O)n1,6.76
3,CC(C)c1nc(CN(C)C2CCN(CCNS(C)(=O)=O)C2)no1 (configuration not stated),93.5
4,COCCN1C[C@H]2CN(Cc3cccc(OC(F)(F)F)c3)CCN2C1=O,-30.8
5,Cc1cccc(CN2CC[C@H]3OCC[C@@]3(C(=O)N3CCCO3)C2)n1,8.33
6,CSc1nccc(N2CCC3(CCCN(CC4CC4)C3)C2)n1 (configuration not stated),-0.995
7,Cc1c(C(=O)NCCCC(N)=O)sc2ccc(F)cc12,0.295
8,c1cncc(CO[C@H]2CC[C@H]3[C@@H]2OCCN3C2CCOCC2)c1,2.72
9,NCC1[C@H]2CN(Cc3cccc(Cl)c3)C[C@@H]12 (some centres not stated),-29.5
10,Cc1cc(-c2cnn(CCNC(=O)c3cnn(C)c3)c2C2CC2)on1,-12.5
11,O=C(C1CC1)N1CCc2ccccc2C12CCNCC2,61.6
12,COCCN1CCc2cc(C(=O)NCC3CC3)c(NC(C)C)nc2CC1,68.2
13,CC(C)CN1C(=O)CO[C@@H]2CN(C(=O)NC(C)C)C[C@H]21,-42.5
14,CN(C)[C@H]1C[C@@H](Cc2cc(-c3ccc(F)cc3)on2)C1(C)C,-26.6
15,CN(CCC(F)(F)F)C(=O)c1nc(S(C)(=O)=O)n2ccccc12,-23
16,CC(=O)N1CC[C@H]2OCC[C@@]2(C(=O)NCCc2ccccn2)C1,-18.1
17,CCOC(=O)[C@]12CCCN(Cc3nccs3)C[C@H]1CN(CC(C)C)C2,-5.86
18,Cn1ccc(C(=O)NC2CCN(c3ncccn3)CC2)cc1=O,71.3
19,CCN1C(=O)C[C@@H]2[C@@H]1CCN2S(=O)(=O)Cc1ccc(C)cc1,16.4
20,O=C(c1cccc(F)c1)N1CC[C@H]2[C@H]1CCN2CC1CCOCC1,-17.7
21,CCc1ncc2c(n1)CN(CC1CCCCO1)CC2 (configuration not stated),78.1
22,c1ccc2oc(CCCN3CCCC3Cn3cncn3)nc2c1 (configuration not stated),-10.8

row,Structure (SMILES),Percent Effect [%]
1,CNC(=O)[C@@]12CCO[C@@H]1CCN(S(=O)(=O)c1ccccc1F)C2,16.9
2,O=C(COC[C@H]1CC[C@H]2[C@H](CCN2c2ncccn2)O1)N1CCCC1,-9.39
3,Fc1cnc(N2CCO[C@H]3CN(CC4CCCCC4)C[C@H]32)nc1,-51
4,CN(C)c1ccc(C(=O)N2CCN(CC(C)(C)O)CC2)nn1,-26.8
5,Cn1ccc(C(=O)NCc2cccc(CN3CCCC3)c2)cc1=O,56.3
6,CCC(=O)N1CCCCC[C@@H]2[C@@H]1[C@H](c1cccc(F)c1)CN2C,-27
7,COc1ccc(CN2CC[C@H]3CO[C@H](CNC(=O)N(C)C)[C@H]3C2)cc1,-14.2
8,Cc1noc([C@@]23CCO[C@@H]2CCN(C(=O)c2ccsc2)C3)n1,-23.9
9,Cc1ccc(Cl)cc1C(=O)N1CCC2(CC1)c1ccccc1[C@@H](N)[C@@H]2O,-27.1
10,O=C(CCc1ccccc1)N1C[C@@H]2CN(Cc3ccoc3)CCO[C@@H]2C1,-7.96
11,Cc1cccc(OC2CCN(c3ncc(C#N)cc3Cl)CC2)n1,26.2
12,CN1C(=O)C[C@@H]2[C@@H]1CCN2S(=O)(=O)Cc1ccccc1,-11.3
13,COCCNC(=O)c1nc(-c2cn(C)cn2)n2ccccc12,21.3
14,CCOC(=O)CNC(=O)NCc1cc(C)n(-c2ccc(OC)cc2)c1C,10.9
15,CC(=O)N1CCCc2sc(C(=O)Nc3ccc(C)nc3)nc21,-22.2
16,Cc1ccnc(OC[C@]23COC[C@H]2CN(C(=O)c2ncccn2)C3)n1,64
17,COc1cccc(N2CCN(C(=O)C(O)c3cccc(Cl)c3)CC2=O)c1 (configuration not stated),-13.9
18,O=C(COCc1ccccc1Cl)N1CCN(c2ncccn2)CC1,0.958
19,CN(Cc1cncnc1)[C@@H]1CN(Cc2ccco2)C[C@@H]2CCCO[C@@H]21,-4.7
20,Cc1cc(C)c2cc(CNCc3ccccc3)c3nn(C)c(=O)n3c2c1,-72.8
21,CC(C)CCN1CCc2cc(C(=O)N(C)C)c(NCC3CC3)nc2CC1,-8.68
22,CC1=N[C@@]2(CC[C@@H]3CN(CC(=O)N(C)C)C[C@@H]32)C(=O)N1CC(C)C,-5.03

row,Structure (SMILES),Percent Effect [%]
1,Cc1cccc(CN2C[C@@H](NC(=O)C3CCC3)[C@H]3COC[C@H]32)n1,-33.3
2,Cn1c(NCC(=O)N2CCCCC2)c(C#N)c(=O)n(C)c1=O,-9.87
3,Cc1cc(CN2CC[C@@H]3O[C@@H](c4nnc(C)o4)C[C@H]3C2)no1,-7.21
4,CCc1n[nH]c(C2CN(C(=O)c3nc(C)n4ccccc34)CCO2)n1 (configuration not stated),83
5,Cn1cc(CN2C[C@H](Oc3ncccc3F)[C@H]3OCCC[C@H]32)cn1,4.64
6,CCCN1CCN(C(=O)c2ccc3ccccc3n2)[C@H]2CS(=O)(=O)C[C@H]21,11.6
7,C=Cn1ncc(CN2C[C@@H]3C[C@@H](O)CN3C[C@@H]2Cc2ccccc2)c1C,-6.39
8,O=C(CC1CC1)NC[C@]12COC[C@H]1CN(c1ncc(F)cn1)C2,8.61
9,CC(C)N1CCO[C@H]2CN(Cc3cc[nH]n3)C[C@H]21,-16.1
10,Cc1noc([C@H]2COC[C@H]3CN(C(=O)Cc4ccsc4)C[C@H]32)n1,-1.57
11,Cc1ccccc1-n1cc(CN(C)C[C@@H]2CCCN3CCCC[C@H]23)cn1,-16.8
12,CCNC(=O)c1nnc2ccc(N3CCOCC3)cc2n1,48.2
13,CCn1cc(-c2cc(-c3cc(CC(=O)O)cs3)nc(N)c2C#N)c(C)n1,-51.8
14,O=C1[C@@H]2CN(Cc3cc4ccccc4o3)C[C@]2(C(=O)O)CN1CC1CC1,-17.7
15,CCN(CC)C(=O)c1cc(C2CCCN2C)ccn1 (configuration not stated),88.5
16,NC(=O)COc1ccc(CN2CC[C@@]3(O)CCCC[C@H]3C2)cc1Cl,-1.23
17,O=S(=O)(c1ccccc1)N1C[C@@H]2COC[C@]2(CN2CCOCC2)C1,27.2
18,CCCn1nnc(NCc2ccc(-c3ccc(Br)cc3)o2)n1,50.3
19,CCOCC(=O)N1C[C@@H]2CC[C@H](C1)N(Cc1ccccn1)C2=O,-4.9

# — ChEMBL document CHEMBL3988442, “University of Dundee, Small-Polar-MMV Screening Library” (2021)
